Measured values as given in PubChem BioAssay (NCI).
This is part of a sample that, as a whole, favours compounds with a hit. Of some 83,000 tested, about 20% had one in any assay.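 Plates (96-well) were seeded with cells, treated with compound at one concentration, and incubated for 48 hours before percent growth was determined.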 Unmarked numbers belong to inactive results. Activity calls are given as the source filed them. The calls were made as follows: active = growth percent below 10; inactive = the rest.

How the values were obtained:
Assay in all cases: NCI-60 one-dose screen, 48 h (100 = growth as untreated, 0 = no growth, -100 = all killed)
Conditions in all cases: 10 µM unless noted
[1] = tested on: HCT-15 colon
[2] = tested on: HT29 colon
[3] = tested on: SNB-75 CNS
[4] = tested on: SNB-19 CNS
[5] = tested on: U251 CNS
[6] = tested on: PC-3 prostate
[7] = tested on: SK-MEL-5 melanoma
[8] = tested on: UACC-62 melanoma
[9] = tested on: LOX IMVI melanoma
[10] = tested on: SK-MEL-28 melanoma

Row | SMILES | growth [1] | growth [2] | growth [3] | growth [4] | growth [5] | growth [6] | growth [7] | growth [8] | growth [9] | growth [10]
1 | COc1ccc2nc(-c3ccc(Cl)cc3)cc(-c3nnc(SC/C(=N/O)c4ccccc4)o3)c2c1 | 48.3% | 27% | 84.8% | 68.4% | 17.3% | 30% | 25.9% | 49.1% | 44.2% | 44.2%
2 | C[C@@H]1C(=O)[C@@H]2C[C@@H](O)[C@@H](O)C[C@]2(C)[C@H]2CC[C@@]3(C)C(=C12)CC[C@@H]3[C@@](C)(O)[C@H](O)CCC(C)(C)O | 107% | 97.6% | 108% | 104% | 96.6% | 96.4% | 98.1% | 97.8% | 101% | 113%
3 | C=C(C)[C@@H]1CC[C@]2(C(=O)OCCOCCOCC[P+](c3ccccc3)(c3ccccc3)c3ccccc3)CC[C@]3(C)[C@H](CC[C@@H]4[C@@]5(C)CC[C@H](C)C(C)(C)[C@@H]5CC[C@]43C)[C@@H]12 | -86.7% (active) | -81.6% (active) | -90% (active) | -72.2% (active) | -83.5% (active) | -84.9% (active) | -98% (active) | -77.8% (active) | -86.3% (active) | -80% (active)
4 | Nc1c(C(=O)Nc2cccc3ccccc23)sc2nc3c(cc12)COCC3 | 32.2% | 12.4% | 30.9% | 33.4% | 30% | 53.5% | 31% | 30.2% | 42.7% | 60.6%
5 | CN1CCN(S(=O)(=O)O[C@@H]2C(=O)N(c3cc4c5ccccc5ccc4c4ccccc34)[C@H]2c2ccc(F)cn2)CC1 | 84.8% | 82% | 74.6% | 85% | 78.6% | 63.9% | 88.7% | 86.5% | 84.5% | 113%
6 | C=C1C(=O)O[C@H]2[C@H]1CC/C(COC(=O)N1CCC[C@H]1C(=O)Nc1ccc(OC)c(C(N)=O)c1O)=C\CC[C@@]1(C)O[C@@H]21 | 59.6% | -8.09% (active) | 84% | 60.5% | 51.6% | 74.4% | 63.7% | 34.5% | 43.4% | 49.4%
7 | COc1ccc(Cl)c([N+](=O)[O-])c1 | 103% | 107% | 98.2% | 103% | 106% | 105% | 99.2% | 97% | 97.2% | 106%
8 | Cc1c(O)c(=O)ccn1-c1nc2ccccc2s1 | 38.2% | 93.8% | 95.7% | 110% | 84.1% | 90.4% | 96.2% | 98.3% | 86.7% | 107%
9 | CCC[S@](=O)c1ccc2nc(NC(=O)OC)[nH]c2c1 | 98.9% | 79.2% | 86.2% | 95.2% | 89.1% | 89.8% | 98.7% | 89.8% | 96.5% | 107%
10 | CCN1CCN(Cc2ccc(NC(=O)c3cccc(C#Cc4cccc5[nH]nc(N)c45)c3)cc2C(F)(F)F)CC1 | -70.7% (active) | -83% (active) | -60.8% (active) | -83.6% (active) | -95.6% (active) | -80.3% (active) | -97.2% (active) | -77.1% (active) | -100% (active) | -82.9% (active)
11 | C/C(=C\c1cnc(C)s1)[C@@H]1C[C@@H]2O[C@@H]2CCC[C@H](C)[C@H](O)[C@@H](C)C(=O)C(C)(C)[C@@H](O)CC(=O)O1 | 23% | 8.92% (active) | -1.96% (active) | 44% | 24.5% | 34.2% | 34.3% | 51% | 46.4% | 75.1%
12 | N#C/C(=C/c1ccc(O)c([N+](=O)[O-])c1)c1nc(-c2ccc([N+](=O)[O-])cc2)cs1 | 24.7% | 52.7% | 80.5% | 34.5% | 22.1% | 29.9% | 5.51% (active) | -17.2% (active) | 38.2% | 35.5%
13 | Nc1c(C(=O)Nc2cccc3ccccc23)sc2nc3c(cc12)CCCCC3 | 28.6% | 19.1% | 19.4% | 27.2% | 16.8% | 34.1% | 37.1% | 38% | 38.4% | 71.7%
14 | COc1ccc2cc(/C=C3\N=C(c4cc(OC)c(OC)c(OC)c4)OC3=O)c(OC)nc2c1 | 99.4% | 98.8% | 98.3% | 94.6% | 92.8% | 93.6% | 103% | 89.7% | 102% | 110%
15 | Sc1cccc2cccnc12 | 30.1% | 15.8% | 52.8% | 42.7% | 23.2% | 43.7% | -10.9% (active) | -3.89% (active) | 7.92% (active) | 36.3%
16 | COC(=O)/C=C1\SC(=Nc2cccc(Cl)c2)N(CCc2c[nH]c3ccccc23)C1=O | 29% | 8.6% (active) | 84.5% | 54.4% | 41.1% | 31.8% | 63.3% | 18.3% | 5.31% (active) | 64.8%
17 | CC(C)CSc1nc(Nc2ccccc2)c(C#N)c(-c2ccc(F)cc2)n1 | 67.4% | 50.7% | -16.2% (active) | 5.61% (active) | -32.5% (active) | 47.7% | 80.5% | 70.9% | 4.45% (active) | 84.5%
18 | COc1cc(NC(=O)COc2cc(C)nc3ccc(OC)cc23)cc(OC)c1 | 90.9% | 91.7% | 77.3% | 91.4% | 91% | 81.9% | 76% | 74.4% | 85.8% | 102%
19 | COc1cc(-c2csc(NC(=O)Nc3ccc(Cl)cc3)n2)cc(OC)c1OC | 20.1% | 36.1% | 36.5% | 24.3% | 25.4% | 3.63% (active) | -37.8% (active) | -7.54% (active) | 24.7% | 41.1%
20 | c1ccc2nc(N3CCOCC3)c(N3CCCCC3)nc2c1 | 100% | 96.1% | 76.7% | 93.9% | 96.9% | 90.8% | 96.8% | 83.1% | 99.1% | 109%
